Experimental data: article PMC5700166
Numbering of substitutions follows the chain as printed.

Experiments:
Assay in all cases: protein-binding microarray (PBM); PBM: ~300 nM protein, 6 mM HEPES pH 7.8, 80 mM KCl, 0.5 mM EDTA, 0.5 mM EGTA, 6% glycerol, 35 ng/ul poly-dIdC, 1% milk, 1 h, room temperature; Ap Aiptasia and Nv Nematostella (sea anemones) / Co Capsaspora / Aq Amphimedon (sponge) / Dm Drosophila / Hu human; RHD is the Rel homology domain; high values mean tight binding
Conditions in all cases: dsDNA, one strand shown
GST-Ap-NF-kB RHD = target: T1, GST-Ap-NF-kB RHD (Exaiptasia pallida (Aiptasia), UniProt A0A913YAJ5 2-422)
T1 sequence: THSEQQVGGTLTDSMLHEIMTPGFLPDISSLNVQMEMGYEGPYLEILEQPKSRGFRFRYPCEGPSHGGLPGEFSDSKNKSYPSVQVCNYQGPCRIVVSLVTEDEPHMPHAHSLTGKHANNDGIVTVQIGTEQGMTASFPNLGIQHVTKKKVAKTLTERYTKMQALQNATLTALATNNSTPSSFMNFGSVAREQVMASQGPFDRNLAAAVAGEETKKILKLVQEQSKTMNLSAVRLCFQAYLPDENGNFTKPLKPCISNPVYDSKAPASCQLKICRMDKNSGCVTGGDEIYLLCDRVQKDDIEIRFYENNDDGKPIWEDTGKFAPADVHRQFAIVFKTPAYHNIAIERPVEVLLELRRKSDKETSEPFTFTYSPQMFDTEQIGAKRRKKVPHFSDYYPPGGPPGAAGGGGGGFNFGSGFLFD

[1] = target: T2, GST-Nv-NF-kB (Cys allele) (Nematostella vectensis, UniProt E5G601 2-411)
T2 sequence: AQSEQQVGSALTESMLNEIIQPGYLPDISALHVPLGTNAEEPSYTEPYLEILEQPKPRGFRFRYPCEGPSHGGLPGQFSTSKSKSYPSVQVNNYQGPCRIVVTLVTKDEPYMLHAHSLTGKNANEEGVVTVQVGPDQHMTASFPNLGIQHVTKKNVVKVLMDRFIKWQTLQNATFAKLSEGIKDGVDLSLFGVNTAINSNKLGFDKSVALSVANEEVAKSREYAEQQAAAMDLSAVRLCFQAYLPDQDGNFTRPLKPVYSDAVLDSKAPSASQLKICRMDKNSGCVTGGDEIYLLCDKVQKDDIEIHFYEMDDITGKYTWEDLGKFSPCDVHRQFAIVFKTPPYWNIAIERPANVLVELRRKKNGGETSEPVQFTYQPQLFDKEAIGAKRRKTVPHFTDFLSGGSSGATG

[2] = target: T3, GST-Nv-NF-kB (Ser allele) (Nematostella vectensis, UniProt A7UNT2 2-411)
T3 sequence: T2 sequence with Q21R, C66S, S207N, E215Q, V217A, E225K, A268E, D399E

GST-Co-NF-kB = target: T4, GST-Co-NF-kB (Capsaspora owczarzaki, UniProt F1ARL5 200-546)
T4 sequence: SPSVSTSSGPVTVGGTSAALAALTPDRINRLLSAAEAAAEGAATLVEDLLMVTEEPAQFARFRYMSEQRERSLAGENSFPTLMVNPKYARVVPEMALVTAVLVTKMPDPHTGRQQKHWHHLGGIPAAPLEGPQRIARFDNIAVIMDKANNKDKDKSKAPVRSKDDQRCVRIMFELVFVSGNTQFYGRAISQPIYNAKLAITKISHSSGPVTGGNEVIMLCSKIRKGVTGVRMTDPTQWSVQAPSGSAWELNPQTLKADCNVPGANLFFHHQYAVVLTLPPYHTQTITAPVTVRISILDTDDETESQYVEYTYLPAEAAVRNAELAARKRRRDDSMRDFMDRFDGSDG

GST-Dm-Relish = target: T5, GST-Dm-Relish (Drosophila melanogaster, UniProt Q94527 99-473)
T5 sequence: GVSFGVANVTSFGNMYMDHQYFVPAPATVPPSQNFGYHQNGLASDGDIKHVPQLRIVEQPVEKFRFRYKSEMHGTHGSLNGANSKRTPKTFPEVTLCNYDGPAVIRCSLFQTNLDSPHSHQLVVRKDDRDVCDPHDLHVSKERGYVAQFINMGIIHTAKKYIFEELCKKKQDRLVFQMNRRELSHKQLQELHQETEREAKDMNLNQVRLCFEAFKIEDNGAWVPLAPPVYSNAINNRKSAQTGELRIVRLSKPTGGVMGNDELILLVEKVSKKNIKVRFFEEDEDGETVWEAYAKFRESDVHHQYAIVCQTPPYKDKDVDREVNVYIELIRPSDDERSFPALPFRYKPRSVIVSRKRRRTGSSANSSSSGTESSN

GST-Aq-NF-kB = target: T6, GST-Aq-NF-kB (Amphimedon queenslandica, UniProt A9Y5G7 2-389)
T6 sequence: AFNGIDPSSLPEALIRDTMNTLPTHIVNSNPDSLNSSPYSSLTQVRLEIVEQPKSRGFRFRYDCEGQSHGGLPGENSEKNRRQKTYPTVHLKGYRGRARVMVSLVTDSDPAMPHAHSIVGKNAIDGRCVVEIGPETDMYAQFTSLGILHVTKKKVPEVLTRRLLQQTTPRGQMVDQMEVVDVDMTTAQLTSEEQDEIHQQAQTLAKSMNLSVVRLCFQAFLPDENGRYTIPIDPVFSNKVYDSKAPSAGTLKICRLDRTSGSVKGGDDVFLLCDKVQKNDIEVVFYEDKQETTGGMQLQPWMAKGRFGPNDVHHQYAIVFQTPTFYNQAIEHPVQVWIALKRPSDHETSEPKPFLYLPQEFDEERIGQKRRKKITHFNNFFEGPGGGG

GST-Hu-p50 = GST-Hu-p50 (Homo sapiens, UniProt P19838 7-356)
Chain of GST-Hu-p50 (P19838 7-356): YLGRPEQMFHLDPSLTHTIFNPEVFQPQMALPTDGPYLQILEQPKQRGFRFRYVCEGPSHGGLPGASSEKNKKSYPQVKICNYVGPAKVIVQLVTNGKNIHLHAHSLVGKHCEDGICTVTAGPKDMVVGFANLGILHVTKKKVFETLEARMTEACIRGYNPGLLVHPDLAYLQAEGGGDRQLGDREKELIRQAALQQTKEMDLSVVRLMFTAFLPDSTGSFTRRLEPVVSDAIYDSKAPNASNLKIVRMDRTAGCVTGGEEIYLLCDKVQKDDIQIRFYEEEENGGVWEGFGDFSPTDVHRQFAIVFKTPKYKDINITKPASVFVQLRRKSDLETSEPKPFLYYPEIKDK

Sequence	binding signal (GST-Ap-NF-kB RHD)	binding signal [1]	binding signal [2]	binding signal (GST-Co-NF-kB)	binding signal (GST-Dm-Relish)	binding signal (GST-Aq-NF-kB)	binding signal (GST-Hu-p50)
CCGATTAACATCAGGGTATTTTATGATGTTAATCGGGTCTTGATTCGCTTGACGCTGCTG	5.82 z-score	8.31 z-score	7.61 z-score	3.22 z-score	5.65 z-score	7.07 z-score	5.87 z-score
CCGATTAACATCAGGGGGGTATATGATGTTAATCGGGTCTTGATTCGCTTGACGCTGCTG	5.34 z-score	2.99 z-score	4.19 z-score	5.73 z-score	3.95 z-score	4.1 z-score	3.59 z-score
CCGATTAACATCAGGGGGATTACTGATGTTAATCGGGTCTTGATTCGCTTGACGCTGCTG	8.76 z-score	7.64 z-score	8.21 z-score	5.85 z-score	9.03 z-score	6.92 z-score	7.22 z-score
CCGATTAACATCAGGGGAAACAATGATGTTAATCGGGTCTTGATTCGCTTGACGCTGCTG	5.65 z-score	7.25 z-score	9.76 z-score	8.67 z-score	3.09 z-score	4.59 z-score	5.36 z-score
CCGATTAACATCAAAATAGTCCCTGATGTTAATCGGGTCTTGATTCGCTTGACGCTGCTG	7.45 z-score	7.77 z-score	7.5 z-score	2.01 z-score	4.37 z-score	6.34 z-score	5.5 z-score
CCGATTAACATCAGGGGCATACCTGATGTTAATCGGGTCTTGATTCGCTTGACGCTGCTG	3.84 z-score	4.44 z-score	1.94 z-score	1.44 z-score	3.9 z-score	6.89 z-score	2.64 z-score
CCGATTAACATCACGGTATTCCCTGATGTTAATCGGGTCTTGATTCGCTTGACGCTGCTG	4.35 z-score	3.63 z-score	3.91 z-score	3.34 z-score	6.53 z-score	6 z-score	1.52 z-score
CCGATTAACATCAGGAGGTCCCCTGATGTTAATCGGGTCTTGATTCGCTTGACGCTGCTG	5.22 z-score	3.71 z-score	2.14 z-score	1.57 z-score	4.16 z-score	5.29 z-score	3.18 z-score
CCGATTAACATCAGGAATCCCCCTGATGTTAATCGGGTCTTGATTCGCTTGACGCTGCTG	10.9 z-score	10.2 z-score	9.39 z-score	5.73 z-score	10.2 z-score	9.58 z-score	7.57 z-score
CCGATTAACATCAGGGTAATACCTGATGTTAATCGGGTCTTGATTCGCTTGACGCTGCTG	4.26 z-score	5.72 z-score	3.69 z-score	2.23 z-score	3.92 z-score	7.45 z-score	2.82 z-score
CCGATTAACATCAAGGATTCCCCTGATGTTAATCGGGTCTTGATTCGCTTGACGCTGCTG	9.7 z-score	10.5 z-score	10 z-score	6.56 z-score	9.55 z-score	7.75 z-score	6.89 z-score
CCGATTAACATCAGGGACTACCCTGATGTTAATCGGGTCTTGATTCGCTTGACGCTGCTG	6.16 z-score	5.24 z-score	4.07 z-score	1.8 z-score	7.1 z-score	7.57 z-score	4.13 z-score
CCGATTAACATCAGAGACCCCCCTGATGTTAATCGGGTCTTGATTCGCTTGACGCTGCTG	4.3 z-score	3.27 z-score	2.81 z-score	2.4 z-score	5.26 z-score	3.97 z-score	3.87 z-score
CCGATTAACATCACAAATCCCCCTGATGTTAATCGGGTCTTGATTCGCTTGACGCTGCTG	8.39 z-score	8.44 z-score	9.23 z-score	6.1 z-score	7.73 z-score	6.8 z-score	7.16 z-score
CCGATTAACATCAGGGGATTACCTGATGTTAATCGGGTCTTGATTCGCTTGACGCTGCTG	9.27 z-score	10.5 z-score	9.69 z-score	3.93 z-score	9.7 z-score	9.77 z-score	6.76 z-score
CCGATTAACATCAGGGGGAAGGATGATGTTAATCGGGTCTTGATTCGCTTGACGCTGCTG	4.09 z-score	5.38 z-score	5.53 z-score	7.14 z-score	2.47 z-score	4.48 z-score	4.08 z-score
CCGATTAACATCACGTACTCCCCTGATGTTAATCGGGTCTTGATTCGCTTGACGCTGCTG	4.07 z-score	2.77 z-score	3.43 z-score	2.99 z-score	4 z-score	2.92 z-score	2.83 z-score
CCGATTAACATCAGGGGGGTACCTGATGTTAATCGGGTCTTGATTCGCTTGACGCTGCTG	5.8 z-score	3.31 z-score	3.85 z-score	4.86 z-score	5.81 z-score	5.74 z-score	4.26 z-score
CCGATTAACATCAAGGAACTCCCTGATGTTAATCGGGTCTTGATTCGCTTGACGCTGCTG	3.98 z-score	3.82 z-score	2.62 z-score	1.49 z-score	5.06 z-score	5.06 z-score	3.54 z-score
CCGATTAACATCAAGGGGGATTCTGATGTTAATCGGGTCTTGATTCGCTTGACGCTGCTG	9.03 z-score	8.85 z-score	10.3 z-score	4.93 z-score	8.21 z-score	7.13 z-score	7.71 z-score
CCGATTAACATCAGGGGATTGCATGATGTTAATCGGGTCTTGATTCGCTTGACGCTGCTG	5.77 z-score	5.89 z-score	6.93 z-score	2.38 z-score	4.62 z-score	4.23 z-score	5.31 z-score
CCGATTAACATCAGGGGGAATCATGATGTTAATCGGGTCTTGATTCGCTTGACGCTGCTG	8.02 z-score	7.33 z-score	8.26 z-score	8.51 z-score	6.2 z-score	5.7 z-score	6.66 z-score
CCGATTAACATCAGAATTTCCCCTGATGTTAATCGGGTCTTGATTCGCTTGACGCTGCTG	9.18 z-score	10.1 z-score	11.5 z-score	8.73 z-score	6.98 z-score	8.28 z-score	6.93 z-score
CCGATTAACATCAGATAATTCCCTGATGTTAATCGGGTCTTGATTCGCTTGACGCTGCTG	5.7 z-score	7.58 z-score	6.02 z-score	4.01 z-score	3.74 z-score	7.02 z-score	4.73 z-score
